# Results published in PubChem BioAssay (NCATS).
# Inconclusive results are not listed. Where a call stands in place of a potency, no number is given. Calls of active or inactive are those of the source. The call rests on the fitted dose curve; in most records, active means well fitted cell-killing curve with a large enough effect; inconclusive means small, poorly fitted or top-dose-only effect; inactive means flat fitted curve, though single readings scatter. Starred links: 1 amine or outer side, 2 acyl side, 3 side chain; linkers in the order of their positions; H or OH if unused. Positions of bridges follow the written chain, without caps; N, C: chain ends. Non-standard residues stand in square brackets, D forms with d. Residues, ends and D or L forms follow the SMILES beside them. ξ: configuration not given here. *: point of attachment. X3 = C[C@@H](Oc1ccc([C@H](N[*:1])C(=O)[*:2])cc1)[C@]1(/C=C\C(=O)[*:3])CO1; d(aIle) = CC[C@H](C)[C@@H](N)C(=O)O; X2 = CC(C)[C@@H](O)C(C)C(=O)*; ξNMeF = CNC(Cc1ccccc1)C(=O)O; ξT = CC(O)C(N)C(=O)O; ξS = NC(CO)C(=O)O
# Test: KB-8-5-11 Cancer Cell Toxicity qHTS against the NCATS CANVASS Library (AID 1347364); further: nearly all actives have a fitted effect of over 75% in size
# Conditions: KB-8-5-11 MDR cells viability, CellTiter-Glo, 72 h; series mostly up to 46.1 µM
# Description: Natural products and their derivatives continue to be wellsprings of nascent therapeutic potential. However, many laboratories have limited resources for biological evaluation, leaving their previously isolated or synthesized compounds largely or completely untested. To address this issue, the Canvass library of natural products was assembled (https://tripod.nih.gov/canvass), in collaboration with academic and industry researchers, for quantitative high-throughput screening (qHTS) across a diverse set of cell-based and biochemical assays. The pure (>85% purity by liquid chromatography/mass spectrometry [LC/MS]) Canvass library of 346 natural products were submitted by 45 academic laboratories and companies around the world. We collected pure natural products to circumvent deconvolution and structure elucidation due to time and resource limitations. The library was formatted into 1536-well plates and evaluated in 50 qHTS (in an 11-pnt concentration series) bioassays with broad scope of disease-relevant mechanisms. The resulting data set from 50 different assays was then systematically analyzed to identify overall trends and specific natural products with interesting biological activities. Reported herein are the results of each individual qHTS and their corresponding assay protocol. […] National Center for Advancing Translational Sciences (NCATS), Rockville, MD National Institute of Health (NIH), Bethesda, Maryland
# Cancer Cell Toxicity qHTS protocol 1. In a 1536 well, tissue culture treated white solid bottom plates (Corning 7494), 5 uL of KB-8-5-11 cell solution (final concentration of 500 cells / well) was dispensed using the Multidrop Combi dispenser (Thermo Fisher Scientific) into columns 3-48, rows 1-32. DMEM + 10% FBS + 100 U/mL penicillin / 100ug/mL streptomycin media solution was dispensed into column 1-2, row 1-32 also using the Multidrop Combi dispenser. For follow-up confirmation, KB 8-5-11 was also plated in medium supplemented with 1uM tariquidar. 2. Control and Compounds were pin transferred (~23nL volume) to the assay plates via Wako Pin-tool (Wako Automation, Richmond VA) equipped with a 1536 pin head. The compounds were transferred to columns 5-48 resulting in a final concentration ranging from 0.17 nM to 103 uM. Dose response titration of Bortezomib was pin transferred into column 3, rows 1-32 (2mM; 1:2 dilution; 16 points; n = 2) resulting to a final concentration range of 0.3nM - 9.2uM. 3. The assay plates were further incubated in the at 37C, 5% CO2, 95% Rh for 72 hr. 4. After incubation, 2.5uL of CellTiter-Glo reagent (Promega) was added to the assay plates (column 1-48, rows 1-32) using the Multidrop Combi dispenser. 5. The assay plates were incubated at room temperature for 10 minutes. 6. Luminescence signal was acquired via the ViewLux plate reader (PerkinElmer) using a clear emission filter, 1 sec exposure, and 1x binning settings.
# Potency means the concentration at half of the fitted maximal effect.
row,Compound,Potency
1,CO[C@H]([C@@H](C)[C@H]1O[C@]1(C)C[C@H](C)/C=C/C=C(\C)[C@H]1O[C@@H](CC(=O)O)CC[C@@H]1C)[C@@H](C)O,0.0264 µM (active)
2,C[N+](C)(C)CCc1c[nH]c2ccccc12,inactive
3,C[C@]12CC(O)C3[C@@H](CCC4C[C@@H](O)CC[C@@]43CO)[C@@]1(O)CC[C@@H]2C1=CC(=O)OC1 (stereo not given in full),18.7 µM (active)
4,C1=C2CCCN[C@H]2C2CC1[C@H]1CCCCN1C2 (stereo not given in full),inactive
5,C/C(=C\[C@H](C)C(=O)C[C@H](O)CC1CC(=O)NC(=O)C1)[C@@H]1OC(=O)/C=C/CC/C=C/C=C/[C@@H]1C,2.35 µM (active)
6,CO[C@H]1C[C@H](O[C@H]2[C@@H](O)C[C@H](O[C@H]3CC[C@]4(C=O)[C@H]5CC[C@]6(C)C(C7=CC(=O)OC7)CC[C@]6(O)[C@@H]5CC[C@]4(O)C3)O[C@@H]2C)O[C@H](C)[C@H]1O[C@H]1C[C@@H](OC)[C@@H](O[C@@H]2O[C@H](CO)[C@@H](O)[C@H](O)[C@H]2O)[C@@H](C)O1 (stereo not given in full),0.166 µM (active)
7,CC(C)CC1C(=O)O[C@H](C(C)C)C(=O)N(C)C(CC(C)C)C(=O)O[C@@H](C(C)C)C(=O)N(C)C(CC(C)C)C(=O)O[C@H](C(C)C)C(=O)N(C)C(CC(C)C)C(=O)O[C@@H](C(C)C)C(=O)N1C (stereo not given in full),9.35 µM (active)
8,CC[C@@H]1CN2CCC3(Nc4cccc(OC)c4C3=O)[C@@H]2C[C@@H]1/C(=C\OC)C(=O)OC (stereo not given in full),inactive
9,CCCCC1CC[C@H]2CCCC(CCC)N12 (stereo not given in full),inactive
10,CCCC[C@@H]1CC[C@H]2CCCC(CCCO)N12 (stereo not given in full),inactive
11,C=CC(C)(C)[C@@]12C[C@H]3C(=O)N/C(=C/c4cnc[nH]4)C(=O)N3[C@@H]1Nc1ccccc12,inactive
12,C=CC(C)(C)[C@@]12C[C@H]3C(=O)N/C(=C\c4cnc[nH]4)C(=O)N3[C@@H]1Nc1ccccc12,inactive
13,C/C=C(\C)C(=O)O[C@@H]1[C@@H](O)[C@@H]2O[C@H]3[C@H](O[C@@H](CCCCC)CCCCCCC(=O)CCC(=O)OC[C@@H](O2)[C@H]1OC(=O)/C=C/c1ccccc1)O[C@H](C)[C@H](OC(C)=O)[C@@H]3O,1.48 µM (active)
14,CC[C@H]1CN2CCc3c([nH]c4cccc(OC)c34)[C@@H]2C[C@@H]1/C(=C\OC)C(=O)OC,inactive
15,c1ccc2nc3c(cc2c1)[nH]c1ccccc13,inactive
16,C[C@]12CCC3[C@@H](CC[C@@H]4C[C@@H](O)CC[C@]34CO)[C@@]1(O)CC[C@@H]2C1=CC(=O)OC1 (stereo not given in full),0.935 µM (active)
17,C=C[C@]12C=CCN3CC[C@@]4(c5ccccc5NC(=O)[C@@H]4C1)[C@@H]32,inactive
18,C=C[C@H]1CN2CCc3c([nH]c4cccc(OC)c34)[C@@H]2C[C@@H]1/C(=C\OC)C(=O)OC,inactive
19,COC1=C(C2=C(OC)C(=O)c3cc4c(c(O)c3C2=O)C(=O)O[C@H](C)C4)C(=O)c2c(cc3c(c2O)C(=O)O[C@H](C)C3)C1=O,inactive
20,C/C=C1/CN2C3CC1C1=CCC(=O)N4c5ccccc5[C@@]3(C[C@@H]2C2=C[C@H]3C5CC6N(CC[C@@]67c6ccccc6N(C2=O)[C@@H]37)C/C5=C/C)[C@H]14 (stereo not given in full),16.6 µM (active)
21,O[C@H]1C=C[C@@]23CCN(Cc4cc5c(cc42)OCO5)[C@@H]3C1,inactive
22,C/C=C/[C@@H]1[C@H]2C[C@@H](C)CC[C@@H]2C(C)=C[C@H]1C(=O)c1c(O)c(-c2ccc(O)cc2)c[nH]c1=O,20.9 µM (active)
23,CC[C@]12C=CCN3CC[C@]4(C(=C(C(=O)OC)C1)Nc1ccccc14)[C@@H]32,inactive
24,CO[C@@]12c3c(C)cc(O)c4c(=O)occ(c34)C(=O)[C@@H]1[C@]13COC(=O)c4c(O)cc(C)c(c41)C(=O)[C@H]2[C@@H]3OC(C)=O,inactive
25,C/C=C1/CN2CC[C@@]34c5ccccc5N(C)[C@@H]3[C@@H]2C[C@@H]1[C@H]4C(=O)OC,inactive
26,CO[C@H]1[C@H](O[C@H]2CC[C@]3(C=O)[C@H]4CC[C@]5(C)[C@@H](C6=CC(=O)OC6)CC[C@]5(O)[C@@H]4CC[C@]3(O)C2)O[C@H](C)[C@H](O)[C@@H]1OC,0.132 µM (active)
27,CC[C@H](C)[C@H]1NC(=O)[C@@H](NC(=O)C(C)[C@H](O)C(C)C)[C@@H](C)OC(=O)C2COC(=O)CNC(=O)/C=C\[C@]3(CO3)[C@@H](C)Oc3ccc(cc3)[C@H](NC1=O)C(=O)N(C)C(Cc1ccccc1)C(=O)NC(C(C)O)C(=O)N2 (stereo not given in full) (X2-T[d(aIle)][X3][ξNMeF][ξT][ξS]; ester 1-C; linker 3-6 via G),inactive
28,C[C@]12CC(O)C3[C@@H](CC[C@@H]4C[C@@H](O)CC[C@]34CO)[C@@]1(O)CC[C@@H]2C1=CC(=O)OC1 (stereo not given in full),5.9 µM (active)
29,CCCC[C@@H](C)/C=C1/CN2CCC[C@H]2[C@@](C)(O)[C@@H]1O,inactive
30,CO[C@@H](/C=C/CC/C=C/C(=O)O)[C@@H](O)[C@H](C)/C=C(\C)[C@H](O)[C@H](C)C(=O)CCCC1CC(=O)NC(=O)C1,inactive
